# Laboratory results as given in PubChem BioAssay (NCATS).
# Several values for one entry are separate records, joined by “and”; a condition that tells them apart may be missing. Equal entries are not always repeated. Inconclusive results are not listed. A call without a number means that no potency is given here. Activity calls are given as the source filed them. Unless noted, calls follow the shape of the dose curve; as a rule, active = well fitted curve in the direction sought with a large enough effect; inconclusive = small, poorly fitted or top-dose-only effect, or another doubt; inactive = no such curve, though single readings can be large; an effect the other way counts as inactive or inconclusive.
# Key:
# [1] = Cell Viability - H-4-II-E (AID 543); also: nearly all actives have a fitted effect of over 35% in size
# In short: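 Luminescent ATP signal (CellTiter-Glo) served as the viability read-out, with cytotoxicity seen as a concentration-dependent ATP drop. Cells were treated for 40 hours in complete medium. AC50 values derive from Hill-equation modelling.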
# [2] = Cell Viability - SH-SY5Y (AID 544); settings: SH-SY5Y neuroblastoma cell viability; viability change, negative = cytotoxic: at 92.2 µM (top of the series); also: nearly all actives have a fitted effect of over 55% in size; also: potency is read from the fitted curve at half-maximal effect
# In short: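 Luminescent ATP read-out (CellTiter-Glo) measures loss of viable SH-SY5Y neuroblastoma cells after 40 hr compound exposure at 37 °C. AC50 values derive from standard Hill modelling of qHTS concentration-response data.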
# [3] = Cellular Toxicity (caspase-3) SHSY5Y (AID 657)
# In short: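 qHTS, SH-SY5Y, 1500 cells/well, 5 h pre-incubation 37 °C; compound 16 h 37 °C; Caspase-Glo 3/7 1 h RT; luminescence. Norm.: DMSO = 0, 10 uM staurosporine = 100%. Hill fit → AC50.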
# [4] = Cell Viability - LYMP2-001 (AID 921);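 also: cells exposed to compound for 24 h at 37 °C; nearly all actives have a fitted effect of over 70% in size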
# In short: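 Steps: seed 2500 lymphoblastoid cells/well; 5 hr, 37 C; add compound; 24 hr, 37 C; CellTiter-Glo reagent, 30 min room temperature; read luminescence. Concentration-response modeled by Hill equation for AC50.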
# [5] = MultiTox-Fluor Cytotoxicity Assay - LYMP1-003 - Live Cells (AID 962);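 also: cytotoxic hits lower the live-cell protease signal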
# In short: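 qHTS, 1536-well; 2500 cells/well LYMP1-003; 5 hr 37 C settle; cpd 16 hr 37 C; MultiTox-Fluor reagent 60 min RT; live-cell protease fluor. 405/510; Hill-fit AC50; tetraoctylammonium bromide pos. ctrl.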
# [6] = Cell Viability - LYMP2-004 (AID 966); also: nearly all actives have a fitted effect of over 65% in size
# In short: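 Cells seeded 2500/well, rested 5 hr at 37 C, dosed across a concentration series, incubated 24 hr at 37 C, then CellTiter-Glo added for 30 min at room temperature and luminescence read. Hill fitting gave AC50.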
# [7] = Cell Viability - LYMP2-005 (AID 967);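 also: cells exposed to compound for 24 h at 37 °C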; also: potency is read from the fitted curve at half-maximal effect
# In short: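 Acute cytotoxicity is scored as a concentration-dependent drop in intracellular ATP in human lymphoblastoid LYMP2-005 cells after 24 h compound treatment. ATP is quantified by luciferase luminescence, and AC50 is derived by Hill-equation modelling.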
# [8] = Cell Viability - LYMP2-013 (AID 970);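 also: cells exposed to compound for 24 h at 37 °C; nearly all actives have a fitted effect of over 55% in size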
# In short: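 qHTS; 2500 lymphoblastoid cells/well; 5 hr 37 C settle; cpd 24 hr 37 C; CellTiter-Glo, 30 min RT; luminescence. AC50 = Hill fit.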
# [9] = Cell Viability - LYMP2-025 (AID 976);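 also: cells exposed to compound for 24 h at 37 °C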
# In short: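 Seed 2500 LYMP2-025 cells/well; 5 hr at 37 C; add compound; 24 hr at 37 C; add CellTiter-Glo; 30 min RT; read luminescence. AC50 from Hill-modelled concentration-response.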
# [10] = Cell Viability - LYMP2-007 (AID 979);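 also: cells exposed to compound for 24 h before reading; nearly all actives have a fitted effect of over 60% in size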
# In short: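 Luminescent ATP signal (CellTiter-Glo) serves as the viability read-out after 24 hr compound treatment of lymphoblastoid cells in complete medium at 37 C. Concentration-response data were fitted to the Hill equation to give AC50 values.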
# [11] = Cell Viability - LYMP2-012 (AID 982);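 also: cellular ATP by luciferase luminescence where a drop means cytotoxicity; cells exposed to compound for one day before reading; nearly all actives have a fitted effect of over 55% in size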
# [12] = Cell Viability - LYMP2-018 (AID 985);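 also: compound exposure lasted 24 hr at 37 °C; nearly all actives have a fitted effect of over 50% in size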
# In short: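 Luminescent ATP signal (CellTiter-Glo, read after 30 min at room temperature) reports viable cells after 24 hr compound treatment at 37 C. Concentration-response data were fitted to the standard Hill equation for AC50.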
# [13] = Cell Viability - LYMP2-026 (AID 989);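 also: cells exposed to compound for 24 h at 37 °C; nearly all actives have a fitted effect of over 50% in size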
# In short: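 Luminescent ATP signal (CellTiter-Glo, 30 min room temperature) measures viable lymphoblastoid cells after 24 hr compound treatment at 37 C. Decreased ATP reflects acute toxicity; AC50 values come from Hill-equation modeling.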
# [14] = Cell Viability - LYMP1-002 - Assay at 40 hr (AID 994); also: nearly all actives have a fitted effect of over 60% in size
# In short: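 Luminescent ATP signal served as the viability readout, with decreases taken as toxicity. Cells were treated with compounds across a concentration range for 40 hours at 37 C, and AC50 values came from standard Hill modeling.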
# [15] = qHTS assay for small molecule agonists of retinoid X receptor alpha signaling (AID 588544; calls by dose curve); settings: HEK293T RXRa-UAS-bla, beta-lactamase reporter, 18 h; 530 nm emission
# [16] = target: Retinoic acid receptor RXR-alpha (Homo sapiens) (UniProt P19793); test: as above
# [17] = qHTS assay for small molecule antagonists of retinoid X receptor alpha signaling (AID 588546; active = well fitted inhibition curve with a large enough effect in the signal ratio, with a control signal flat, not every such curve was filed as active; the % refers to the signal ratio;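 also: cells stimulated with 9-cis-retinoic acid as agonist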); settings: HEK293T RXRa-UAS-bla, beta-lactamase ratio, antagonist mode; measured here: W530 green channel, cytotoxicity proxy
# In short: (§1)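 Beta-lactamase reporter inhibition, read as CCF4 fluorescence ratio (ex 405, em 460/530 nm) after 2 h at RT. HEK293T UAS-bla cells, 2500/well, were stimulated with 9-cis-RA at 500 or 100 nM final alongside test compound for 18 h at 37 C.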
# [18] = target: Retinoic acid receptor RXR-alpha (Homo sapiens) (UniProt P19793); test: as above; settings: HEK293T RXRa-UAS-bla, beta-lactamase ratio, antagonist mode
# In short: as §1
# [19] = qHTS assay for small molecule agonists of the antioxidant response element (ARE) signaling pathway measured by Nrf2-dependant transcriptional activity (AID 720636; active = well fitted curve in the direction sought with a large enough effect in the repeat runs; an effect the other way counts as inactive or inconclusive;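 also: HepG2 cells with an ARE-driven luciferase reporter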)
# In short: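 Cells: ARE-luc HepG2 with Nrf2-responsive luciferase. Medium contained 1% dialyzed FBS. Compound exposure lasted 16 hr at 37 C and 5% CO2, followed by ONE-Glo luciferase detection.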
# [20] = qHTS assay for small molecule antagonists of the retinoid-related orphan receptor gamma (ROR-gamma) signaling pathway - cell viability counter screen (AID 720652; active = well fitted curve in the direction sought with a large enough effect in the repeat runs; an effect the other way counts as inactive or inconclusive;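 also: compound exposure lasted 16 hr before ATP read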)
# In short: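 Luminescence from CellTiter-Glo after 30 min at room temperature reported cellular ATP as the cytotoxicity measure. Cells were the CHO reporter line with doxycycline-induced ROR-gamma expression, exposed to compound for 16 hr at 37 C.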
# Retinoic acid receptor RXR-alpha (Homo sapiens), sequence (P19793 whole entry, looked up): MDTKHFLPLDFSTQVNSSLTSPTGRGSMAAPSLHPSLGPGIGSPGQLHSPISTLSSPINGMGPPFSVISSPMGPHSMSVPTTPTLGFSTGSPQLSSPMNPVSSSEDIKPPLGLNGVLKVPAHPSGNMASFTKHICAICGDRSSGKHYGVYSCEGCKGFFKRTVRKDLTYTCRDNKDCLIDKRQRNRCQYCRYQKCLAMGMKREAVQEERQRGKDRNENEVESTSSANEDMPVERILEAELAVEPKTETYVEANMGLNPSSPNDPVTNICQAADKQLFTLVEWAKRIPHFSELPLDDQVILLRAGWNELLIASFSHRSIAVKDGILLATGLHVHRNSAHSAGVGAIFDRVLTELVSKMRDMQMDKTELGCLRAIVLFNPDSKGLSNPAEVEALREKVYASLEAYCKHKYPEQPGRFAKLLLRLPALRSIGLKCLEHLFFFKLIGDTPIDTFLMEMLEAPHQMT
Compound,Potency [1],Potency [2],outcome [3],Potency [4],outcome [5],Potency [6],Potency [7],Potency [8],Potency [9],Potency [10],Potency [11],Potency [12],Potency [13],Potency [14],max response [15],outcome [16],max response [17],max response [18],Potency [19],Potency [20]
C1CC2OC2CC1C1CO1 (stereo not drawn),inactive,inactive,inactive,inactive,inactive,inactive,inactive,inactive,inactive,inactive,inactive,inactive,inactive,inactive,-2.62%,inactive,-7.13% and -27.8%,10.1% (inactive) and -3.3% (inactive),inactive,inactive
FC(Cl)(Cl)Cl,inactive,inactive,inactive,inactive,inactive,inactive,inactive,inactive,inactive,inactive,inactive,inactive,inactive,inactive,-11.5%,inactive,-8.6%,-1.5% (inactive),inactive,inactive
ClC=CCl,inactive,inactive,inactive,inactive,inactive,inactive,,inactive,inactive,inactive,inactive,inactive,inactive,inactive,-1.25%,inactive,-4.87%,-1.6% (inactive),inactive,inactive
C=CCCl,inactive,inactive,inactive,inactive,inactive,inactive,inactive,inactive,inactive,inactive,inactive,inactive,inactive,inactive,-13.3%,inactive,,,inactive,inactive
CCC/C=N/O,inactive,inactive,inactive,inactive,inactive,inactive,inactive,inactive,inactive,inactive,inactive,inactive,inactive,inactive,-21.6%,inactive,-10.3%,-0.259% (inactive),inactive,inactive
O=S(=O)(O)F,inactive,inactive,inactive,inactive,inactive,inactive,inactive,inactive,inactive,inactive,inactive,inactive,inactive,inactive,-13.3%,inactive,-2.92%,39.7% (inactive),inactive,inactive
CCC[N+](=O)[O-],inactive,inactive,inactive,inactive,inactive,inactive,inactive,inactive,inactive,inactive,inactive,inactive,inactive,inactive,-16.6%,inactive,,,inactive,inactive
CN(C)C(=O)Nc1ccc(Cl)cc1,inactive,inactive,inactive,inactive,inactive,inactive,inactive,inactive,,inactive,inactive,inactive,inactive,inactive,-9.88% and -12.4%,inactive,-7.13% and -6.88%,-0.754% (inactive) and 1.84% (inactive),inactive,inactive
[O-][Cl+]O,inactive,inactive,inactive,inactive,inactive,inactive,inactive,inactive,inactive,inactive,inactive,inactive,inactive,inactive,-9.53%,inactive,0.141%,22.2% (inactive),inactive,inactive
CCC#N,inactive,inactive,inactive,inactive,inactive,inactive,inactive,inactive,inactive,inactive,inactive,inactive,inactive,inactive,3.48%,inactive,15.9%,10.5% (inactive),inactive,inactive
CC(C)C#N,inactive,inactive,inactive,inactive,inactive,inactive,inactive,inactive,inactive,inactive,inactive,inactive,inactive,inactive,-7.08%,inactive,-7.48%,2.91% (inactive),inactive,inactive
Cc1ccc(N)cc1N,inactive,,inactive,inactive,inactive,inactive,inactive,inactive,inactive,inactive,inactive,inactive,inactive,inactive,-4.9% and 16.6%,inactive,-0.584% and 0.527%,9.25% (inactive) and -0.891% (inactive),inactive,inactive
C=CCc1cc(OC)c2c(c1)OCO2,inactive,inactive,inactive,inactive,inactive,inactive,inactive,inactive,inactive,inactive,inactive,inactive,inactive,inactive,-17.2%,inactive,-4.92%,9.86% (inactive),inactive,inactive
NNC(N)=S,inactive,inactive,inactive,inactive,inactive,inactive,inactive,inactive,inactive,inactive,inactive,inactive,inactive,inactive,,,6.4%,9.82% (inactive),inactive,inactive
Cc1cc(-c2ccc(N)c(C)c2)ccc1N,,inactive,inactive,inactive,inactive,inactive,inactive,inactive,inactive,inactive,inactive,inactive,inactive,inactive,-4.96% and -4.31%,inactive,-15.7% and -12.6% and -3.84%,-5.08% (inactive) and -3.85% (inactive) and -31.9% (inactive),inactive,inactive
CCN(CC)CCO,inactive,inactive,inactive,inactive,inactive,inactive,inactive,inactive,inactive,inactive,inactive,inactive,inactive,inactive,-4.75%,inactive,3.45%,35.6% (inactive),inactive,inactive

Compound,Potency [1],Potency [2],outcome [3],Potency [4],outcome [5],Potency [6],Potency [7],Potency [8],Potency [9],Potency [10],Potency [11],Potency [12],Potency [13],Potency [14],max response [15],outcome [16],max response [17],max response [18],Potency [19],Potency [20]
Nn1cnnc1,inactive,inactive,inactive,inactive,inactive,inactive,inactive,inactive,inactive,inactive,inactive,inactive,inactive,inactive,6.31%,inactive,-0.424%,24.4% (inactive),inactive,inactive
ClP(Cl)(Cl)(Cl)Cl,inactive,,inactive,inactive,inactive,inactive,inactive,inactive,inactive,inactive,inactive,inactive,inactive,inactive,5.7%,inactive,4.58%,-15.7% (inactive),inactive,inactive
COC(=O)Nc1cccc(OC(=O)Nc2cccc(C)c2)c1,,39.8 µM (active),inactive,inactive,inactive,inactive,inactive,inactive,inactive,inactive,inactive,inactive,inactive,inactive,14%,inactive,-2.23%,4.03% (inactive),,inactive
Clc1cccc(Cl)c1,inactive,inactive,inactive,inactive,inactive,inactive,inactive,inactive,inactive,inactive,inactive,inactive,inactive,inactive,5.35%,inactive,-14.2%,24.2% (inactive),inactive,
Cl/C=C/Cl,inactive,inactive,inactive,inactive,inactive,inactive,inactive,inactive,inactive,inactive,inactive,inactive,inactive,inactive,1.12%,inactive,-8.73%,6.16% (inactive),inactive,inactive
COC(=O)c1ccccc1N,inactive,inactive,inactive,inactive,inactive,inactive,inactive,inactive,inactive,inactive,inactive,inactive,inactive,inactive,-15.1%,inactive,0.965%,17.4% (inactive),inactive,inactive
CSSC,inactive,inactive,inactive,inactive,inactive,inactive,inactive,inactive,inactive,inactive,inactive,inactive,inactive,inactive,1.16%,inactive,-12.8%,7.08% (inactive),inactive,inactive
S=C1NCCN1,inactive,inactive,inactive,inactive,inactive,inactive,inactive,inactive,inactive,inactive,inactive,inactive,inactive,inactive,-9.74% and -4.86%,inactive,-7.1% and 12.2%,-12.1% (inactive) and 9.5% (inactive),inactive,inactive
C=CC#N,inactive,inactive,inactive,inactive,inactive,inactive,inactive,inactive,inactive,inactive,inactive,inactive,inactive,inactive,6.79%,inactive,-3.06%,19% (inactive),inactive,inactive
[N-]=[N+]=[N-],inactive,inactive,inactive,inactive,inactive,,2.51 µM (active),inactive,inactive,inactive,inactive,inactive,inactive,inactive,-2.08%,inactive,-3.73%,13.8% (inactive),inactive,inactive
Cc1ccc(N=C=O)cc1N=C=O,inactive,inactive,inactive,inactive,inactive,inactive,inactive,inactive,inactive,inactive,inactive,inactive,inactive,inactive,-4.25% and -19.3%,inactive,4.82% and -6.24%,6.03% (inactive) and 0.743% (inactive),inactive,inactive
O=C(Cl)c1ccccc1F,inactive,inactive,inactive,inactive,inactive,inactive,inactive,inactive,inactive,inactive,inactive,inactive,inactive,inactive,6.73%,inactive,-4.19%,13.4% (inactive),inactive,inactive
C=C(Cl)CCl,inactive,inactive,inactive,inactive,inactive,inactive,inactive,inactive,inactive,inactive,inactive,inactive,inactive,inactive,-8.31%,inactive,4.21%,-0.897% (inactive),inactive,inactive
CCNCC,inactive,inactive,inactive,inactive,inactive,inactive,inactive,inactive,inactive,inactive,inactive,inactive,inactive,inactive,-7.47%,inactive,,,inactive,inactive
CC(=O)CCC(C)=O,inactive,inactive,inactive,inactive,inactive,inactive,inactive,inactive,inactive,inactive,inactive,inactive,inactive,inactive,0.0938%,inactive,-1.17%,0.643% (inactive),inactive,inactive
